Measured values published in PubChem BioAssay.
Activity calls are given as the source filed them. The rule behind the calls is not given here.

Assay: inhibition of PAO1 biofilm formation – strain PAO1, LB-PBS medium, absorbance 600 nm, primary screen (AID 1176); note: test concentration not given here
Details: P. aeruginosa PAO1 growth/biofilm, A600, 12 h; higher = more signal

z-score, inactive:
CC(C)C[C@@H]1NC(=O)[C@@H]2C[C@H](C(=O)NCc3ccc(F)cc3)[C@H](c3cccc(OCCO)c3)N2C1=O 0.475, C=CCC(OC(C)=O)[C@@H]1[C@@H](N(Cc2ccc(-c3ccccc3)cc2)C(=O)c2cccc3ccccc23)c2cc(OCCCO)ccc2N1C(=O)c1ccc(-c2ccccc2)cc1 (some centres not stated) -0.0391, CCCC[C@H]1OB(O)C[C@H]2C1=C(COC)Cn1c(=O)n(-c3ccccc3)c(=O)n12 0.0937, O=C1NC(=O)C2C1C=CC(C(O)c1cc(C(F)(F)F)cc(C(F)(F)F)c1)N2Nc1ccccn1 (configuration not stated) 1.36, CC1CC/C=C\[C@H]2OC34C=CCN(Cc5ccccc5)C(=O)[C@H]3N(CCCO)C(=O)[C@@H]4C2C(=O)O1 (some centres not stated) -0.0963, C=C(CC1([C@@H](NP(=O)(c2ccccc2)c2ccccc2)[C@H]2C[C@@H]2CCCC)CC1)c1ccccc1 0.812, CC(C)N1C(=O)c2ccccc2[C@](C)(C(=O)NCCN2CCOCC2)[C@@H]1c1ccc(CO)cc1 0.484, [N-]=[N+]=NCc1ccccc1[C@@H]1OC(c2ccc(OCCCO)cc2)=N[C@]1(Cc1ccccc1)C(=O)NCC(O)CO (some centres not stated) 1.35, Cc1ccc(S[C@]2(C(=O)NCCCN(C)C)CC(=O)N(Cc3ccccc3C(F)(F)F)[C@@H]2c2ccc(CO)cc2)cc1 -0.0807, [N-]=[N+]=Nc1ccccc1[C@@H]1OC(c2ccc(OCCCO)cc2)=N[C@]1(Cc1ccccc1)C(=O)N1CCOCC1 -0.0279, Cc1nc2cc(Br)ccc2c(=O)o1 -0.214, CC1CC/C=C\[C@H]2OC34C=CCN(C(C)(C)C)C(=O)[C@H]3N(C(C)CO)C(=O)[C@@H]4C2C(=O)O1 (some centres not stated) -0.525, C=CCOC(=O)[C@@H]1[C@H]2C(=O)O[C@H](c3ccccc3)[C@H](c3ccccc3)N2[C@H](c2ccc(OCCOC(=O)[C@H]3C[C@H]4C(=O)N5CCC[C@H]5C(=O)N4[C@H]3c3ccc(O)cc3)cc2)[C@@]12C(=O)Nc1ccc(I)cc12 3.16, C=C(/C(=C/C[C@H](OC(C)=O)c1ccccc1OCCO)c1cnc2ccccc2c1)C(C)C 2.19, CCCCN1CC=CC23O[C@@H]4C=CCCOC(=O)C4[C@H]2C(=O)N(CCCCCCO)[C@@H]3C1=O (some centres not stated) -0.14, COc1ccc(C#Cc2ccc3c(c2)[C@]2(C(=O)N3)[C@H](C(=O)NC[C@H](O)c3ccccc3)[C@H]3C(=O)O[C@H](c4ccccc4)[C@H](c4ccccc4)N3[C@@H]2c2ccc(O)cc2)cc1 0.971, O=C(c1ccccc1)N1C(=O)[C@]2(COC(c3ccc(OCCCO)cc3)=N2)Cc2ccccc21 0.95
